Biological target: T1, ETS1 (UniProt P14921)
T1 sequence: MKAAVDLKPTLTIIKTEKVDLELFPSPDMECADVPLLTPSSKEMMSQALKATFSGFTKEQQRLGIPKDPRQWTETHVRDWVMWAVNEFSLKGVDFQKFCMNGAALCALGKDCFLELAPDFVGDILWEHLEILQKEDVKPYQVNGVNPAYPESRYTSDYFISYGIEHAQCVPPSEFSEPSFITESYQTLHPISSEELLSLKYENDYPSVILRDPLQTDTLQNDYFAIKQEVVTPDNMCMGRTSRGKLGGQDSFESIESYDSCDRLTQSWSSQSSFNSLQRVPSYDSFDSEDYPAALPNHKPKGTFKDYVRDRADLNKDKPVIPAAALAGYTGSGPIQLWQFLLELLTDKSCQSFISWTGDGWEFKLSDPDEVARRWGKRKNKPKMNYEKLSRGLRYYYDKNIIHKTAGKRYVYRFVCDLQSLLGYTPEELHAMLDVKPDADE
Assay: ETS1 binding intensity (PBM fluorescence) in presence of RUNX1, normalised to ETS1-only experiment (arbitrary fluorescence units); higher = stronger binding
Conditions: ETS1 concentration 1 nM; RUNX1 concentration 25 nM
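Throughout, for RUNX1 binding intensity (PBM fluorescence) in presence of ETS1, normalised to RUNX1-only experiment: Full-length recombinant human ETS1 or RUNX1 bound to double-stranded 36-bp genomic probes on microarrays, detected by protein-specific primary antibody and Alexa488 secondary, spot fluorescence as median of four replicate spots.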

AGTGGATAGCACTTCCTTCTCTTACCACAGTTCCTT was tested. Which ETS1 binding intensity did it give?
The ETS1 binding intensity was 558.

Which ETS1 binding intensity does the source give for GCTGCAAGGCGGAAGCAGCGCGGTCGGACGGGCATG here?
Its ETS1 binding intensity is 2400.

Which ETS1 binding intensity does the source give for CTGCCTTTCCTGCTAGGGTACAAACCACAGCCTTAG here?
The ETS1 binding intensity was 774.

Which ETS1 binding intensity does the source give for GTGGGTTTAGGATATGGGTGTGGTTTCTAATTGTCT here?
The ETS1 binding intensity was 653.

Which ETS1 binding intensity does the source give for CACCCTCAACTTCCTGACCCATAAACCACAAGCTAT here?
Its ETS1 binding intensity is 1810.

How did the ETS1 binding intensity turn out when AAGAGGAAGTCCCAAATTGCTTTTTAACCACCAACA was run?
The ETS1 binding intensity was 874.

How did the ETS1 binding intensity turn out when ACAGAGAAGCTTCCTATTGTGGGATTCACCACCACC was run?
The ETS1 binding intensity was 705.

Which ETS1 binding intensity does the source give for ACAAAGAAACCTACATCCTAAGCCACAGAATACAGC here?
The ETS1 binding intensity was 523.

AAACCCTGAGTAATCGGAAGTGGTTAGGAGTGAGAG was tested. Which ETS1 binding intensity did it give?
Its ETS1 binding intensity is 6580.

Which ETS1 binding intensity does the source give for CACCTCAGCTTCCTGTGTAGCTGGGACCACAGGCAT here?
The ETS1 binding intensity was 888.

With GCCCAGTTCTCGCATCCGGTCTGCGGCGCGCTCGGG as the sequence, how does the ETS1 binding intensity read?
The ETS1 binding intensity was 5020.

TTCATCTCTCACTTCCTGTGGTGACGGCTGACGGGG was tested. Which ETS1 binding intensity did it give?
Its ETS1 binding intensity is 4690.

For TGGAGTGAAGCGGCTTCCTTGCGGTTGTGTGCGTGT, which ETS1 binding intensity is on record?
The ETS1 binding intensity was 799.

For AGGCCTCGCTTCCTCTCCTGACCACACCCTGCAGCT, which ETS1 binding intensity is on record?
The ETS1 binding intensity was 590.

How did the ETS1 binding intensity turn out when CCTCCTCCAGACCATCCTGGAAACCACTGCCGTTCT was run?
The ETS1 binding intensity was 488.

For TGGAGAGCACAGGAAGTGGCCCACAGCCCAGGCCAA, which ETS1 binding intensity is on record?
Its ETS1 binding intensity is 6890.

AAAAAGCCGGATGTGAAGGCTGTGGTTCTCAACCCG was tested. Which ETS1 binding intensity did it give?
Its ETS1 binding intensity is 6480.

How did the ETS1 binding intensity turn out when ATGTTTGGGGCCGGAAGTGGGTTGGAGGTGTGGCGG was run?
Its ETS1 binding intensity is 23800.

How did the ETS1 binding intensity turn out when AGTTGGTTCCTTCCGGTGGGTTTGTGGGCTTGGGGT was run?
Its ETS1 binding intensity is 2230.

Biological target: RUNX1 (UniProt Q01196)
Sequence (Q01196 whole entry): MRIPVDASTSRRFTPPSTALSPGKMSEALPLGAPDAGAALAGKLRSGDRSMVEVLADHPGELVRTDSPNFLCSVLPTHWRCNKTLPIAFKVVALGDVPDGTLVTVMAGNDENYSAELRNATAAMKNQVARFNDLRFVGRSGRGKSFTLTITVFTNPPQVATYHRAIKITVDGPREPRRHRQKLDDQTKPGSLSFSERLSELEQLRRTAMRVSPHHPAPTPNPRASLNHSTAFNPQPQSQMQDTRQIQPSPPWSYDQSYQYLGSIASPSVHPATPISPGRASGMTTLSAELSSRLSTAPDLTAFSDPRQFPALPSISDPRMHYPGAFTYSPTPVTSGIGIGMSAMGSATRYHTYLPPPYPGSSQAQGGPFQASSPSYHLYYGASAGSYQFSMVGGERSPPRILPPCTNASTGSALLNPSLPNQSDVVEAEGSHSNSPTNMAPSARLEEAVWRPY
Assay: RUNX1 binding intensity (PBM fluorescence) in presence of ETS1, normalised to RUNX1-only experiment (arbitrary fluorescence units); higher = stronger binding
Conditions: RUNX1 concentration 2 nM; ETS1 concentration 25 nM
Description: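 Cooperative gcPBM on 36-bp genomic probes with neighbouring ETS1 and RUNX1 sites. Recombinant human RUNX1 (2 nM) was incubated alone or with ETS1 (25 nM) and detected with anti-RUNX1 antibody plus Alexa488 secondary. Values are medians over 4 replicate spots; the RUNX1+ETS1 data were normalised to the RUNX1-only data. The probes sit in constant array flanks that are not printed.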

Which RUNX1 binding intensity does the source give for ATGGCGGAGCGGAAGTCCCAGCCACAACGCGAAAAG here?
Its RUNX1 binding intensity is 1370.

With CCCACTGATAAGACAGGATGTGGTAAAGAAGCCAGC as the sequence, how does the RUNX1 binding intensity read?
Its RUNX1 binding intensity is 6790.

AGCCGCCACTTCCTGTCTCTGCGGGTGCATGCTCTT was tested. Which RUNX1 binding intensity did it give?
The RUNX1 binding intensity was 3580.

With CCTGTACGGAAGCTACTCTGGTTTCATGTGGTTTCA as the sequence, how does the RUNX1 binding intensity read?
Its RUNX1 binding intensity is 1030.

How did the RUNX1 binding intensity turn out when GCCACAGCCGGAAGCAGGCTGACCACAAGTGCTAAG was run?
Its RUNX1 binding intensity is 6190.

With CCCTGGACGGGAAGCGGCGGCCAGATCCGCAAGCCC as the sequence, how does the RUNX1 binding intensity read?
Its RUNX1 binding intensity is 940.

Which RUNX1 binding intensity does the source give for TACGTCACTTCCGGGCCGCCGTCCTGCGGGCAAGGG here?
The RUNX1 binding intensity was 2270.

With GGTTCTCTAGGGAGAGGATGTGGGTTTGTCTCTGGG as the sequence, how does the RUNX1 binding intensity read?
The RUNX1 binding intensity was 1570.

GTGCTAAGTGAGGAAGTGCAGTTTACCGCACGGTGG was tested. Which RUNX1 binding intensity did it give?
Its RUNX1 binding intensity is 935.

Which RUNX1 binding intensity does the source give for GAAGAGAAAGGAAACGGCTCGCGGTTTCTGGGGTTC here?
The RUNX1 binding intensity was 1280.

For CCTCGCCCCCTTCCGCACCCACCCCACCGCGCTCCG, which RUNX1 binding intensity is on record?
Its RUNX1 binding intensity is 2360.

Which RUNX1 binding intensity does the source give for GCGCAGGTCCCGGATGTTGCGGACAGTATGAGGCAA here?
Its RUNX1 binding intensity is 1570.

For GGGGCTGGGAAAGGATGTGGTAAGGGCCAGTCAGTC, which RUNX1 binding intensity is on record?
The RUNX1 binding intensity was 1920.

TGGTGCCAAACATCCGCTAGCCACAGAAAAACCGAC was tested. Which RUNX1 binding intensity did it give?
Its RUNX1 binding intensity is 1640.

Which RUNX1 binding intensity does the source give for GGGAGGCCCCATCCTGTGTGGCTGTGGCTTTTGCCT here?
The RUNX1 binding intensity was 1020.

With GTTCAGCGGACGGCTTCCTGCGGCTTGCTGGGGCCG as the sequence, how does the RUNX1 binding intensity read?
The RUNX1 binding intensity was 1000.

TTGACTCGGGAATGTCCGGTCGTGGTAAGCAGGGTG was tested. Which RUNX1 binding intensity did it give?
Its RUNX1 binding intensity is 999.

For GGCCGGGGGCAGGAAGCTGCGGCGCTGGCTCCCCCC, which RUNX1 binding intensity is on record?
The RUNX1 binding intensity was 884.

Which RUNX1 binding intensity does the source give for GATGGTGTCTTTTGGGGATGTGGGTTTGGGGGATGG here?
Its RUNX1 binding intensity is 961.

With CTTAGTGTTTGAGGATGTGGGTTTTACAATCAGATC as the sequence, how does the RUNX1 binding intensity read?
The RUNX1 binding intensity was 1310.

How did the RUNX1 binding intensity turn out when CAACGGCGTAGCCGGAAGTCAGTGGTTTTCGCCCCA was run?
The RUNX1 binding intensity was 1650.

With AGTGGATAGCACTTCCTTCTCTTACCACAGTTCCTT as the sequence, how does the RUNX1 binding intensity read?
The RUNX1 binding intensity was 1610.

For GCTGCAAGGCGGAAGCAGCGCGGTCGGACGGGCATG, which RUNX1 binding intensity is on record?
The RUNX1 binding intensity was 997.

How did the RUNX1 binding intensity turn out when CTGCCTTTCCTGCTAGGGTACAAACCACAGCCTTAG was run?
Its RUNX1 binding intensity is 1640.

With GTGGGTTTAGGATATGGGTGTGGTTTCTAATTGTCT as the sequence, how does the RUNX1 binding intensity read?
Its RUNX1 binding intensity is 1020.

With CACCCTCAACTTCCTGACCCATAAACCACAAGCTAT as the sequence, how does the RUNX1 binding intensity read?
The RUNX1 binding intensity was 13100.

Which RUNX1 binding intensity does the source give for AAGAGGAAGTCCCAAATTGCTTTTTAACCACCAACA here?
Its RUNX1 binding intensity is 888.

With ACAGAGAAGCTTCCTATTGTGGGATTCACCACCACC as the sequence, how does the RUNX1 binding intensity read?
The RUNX1 binding intensity was 942.

For ACAAAGAAACCTACATCCTAAGCCACAGAATACAGC, which RUNX1 binding intensity is on record?
The RUNX1 binding intensity was 881.

For AAACCCTGAGTAATCGGAAGTGGTTAGGAGTGAGAG, which RUNX1 binding intensity is on record?
Its RUNX1 binding intensity is 1310.

For CACCTCAGCTTCCTGTGTAGCTGGGACCACAGGCAT, which RUNX1 binding intensity is on record?
Its RUNX1 binding intensity is 1560.

GCCCAGTTCTCGCATCCGGTCTGCGGCGCGCTCGGG was tested. Which RUNX1 binding intensity did it give?
Its RUNX1 binding intensity is 1840.

With TTCATCTCTCACTTCCTGTGGTGACGGCTGACGGGG as the sequence, how does the RUNX1 binding intensity read?
The RUNX1 binding intensity was 1660.

For TGGAGTGAAGCGGCTTCCTTGCGGTTGTGTGCGTGT, which RUNX1 binding intensity is on record?
Its RUNX1 binding intensity is 2630.

With AGGCCTCGCTTCCTCTCCTGACCACACCCTGCAGCT as the sequence, how does the RUNX1 binding intensity read?
The RUNX1 binding intensity was 1800.

How did the RUNX1 binding intensity turn out when CCTCCTCCAGACCATCCTGGAAACCACTGCCGTTCT was run?
The RUNX1 binding intensity was 1360.

How did the RUNX1 binding intensity turn out when TGGAGAGCACAGGAAGTGGCCCACAGCCCAGGCCAA was run?
The RUNX1 binding intensity was 1280.

With AAAAAGCCGGATGTGAAGGCTGTGGTTCTCAACCCG as the sequence, how does the RUNX1 binding intensity read?
The RUNX1 binding intensity was 1310.

ATGTTTGGGGCCGGAAGTGGGTTGGAGGTGTGGCGG was tested. Which RUNX1 binding intensity did it give?
Its RUNX1 binding intensity is 2830.

How did the RUNX1 binding intensity turn out when AGTTGGTTCCTTCCGGTGGGTTTGTGGGCTTGGGGT was run?
The RUNX1 binding intensity was 1880.

Source: the supplement of paper PMC10681739
